# Source: PubChem (National Center for Advancing Translational Sciences (NCATS))
# The list is not random: actives were taken first. Their share in the collection is about 21%.
# HCMV inh: inhibitors of human cytomegalovirus; HFF cells, HCMV-luciferase reporter, 72 h; active compounds read low; activity change, negative = inhibition, % at 57.5 µM; 410,000 tested, 4.5% active; in the data active = activity change below about -60%; inconclusive = no clear call, values can overlap the other calls; inactive = above about -39%; also: % is scaled to controls: 0 for no effect and ±100 for the full control effect
#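 Cell-based, HFFs, 1000 cells/well, 16 h 37C; cpds in DMSO + HCMV-luc, MOI 1 PFU/cell; 72 h 37C; OneGlo luminescence after 5 min RT; norm. to buffer vs Salinomycin 10uM.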
# Pf growth 96h: P. falciparum growth inhibition at 96 hours | 320,000 tested, 6.9% active | P. falciparum luciferase reporter growth, 96 h | Potency, µM (top dose mostly 28.7 µM), for the others: at the top dose activity change, negative = inhibition, hits mostly inhibitors; also: potency is read from the fitted curve at half-maximal effect; % is scaled to controls: 0 for no effect and ±100 for the full control effect
#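 P. falciparum expressing integrated firefly luciferase grown in erythrocytes (2% hematocrit, 0.05% parasitemia final) with compounds for 96 hours at 37 C, 5% CO2. Growth inhibition read as loss of luminescence after adding luciferase detection reagent.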
# Pf growth 48h: inhibits P. falciparum growth in the first generation, 48 h | P. falciparum luciferase growth in erythrocytes, 48 h | 310,000 tested, 5.9% active | Potency, µM (series often up to 28.7 µM), without a hit: at the top dose activity change, negative = inhibition, actives largely listed as inhibitors; also: potency is read from the fitted curve at half-maximal effect; % is scaled to controls: 0 for no effect and ±100 for the full control effect
#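 In quantitative HTS format, infected erythrocytes bearing luciferase-reporter parasites were treated for a single generation at 37 C. Luminescence after adding detection reagent served as the growth measure.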
# HCV inh: HCV inhibition | Potency, µM (series often up to 41.8 µM), inactives show at the highest dose activity change, negative = inhibition, most hits filed as inhibitors | 340,000 tested, 3.4% active | AID 651820 | Huh7.5.1 HCVcc-Cre infection, luciferase reporter, 44 h; also: potency is read from the fitted curve at half-maximal effect; % is scaled to controls: 0 for no effect and ±100 for the full control effect
#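 1,000 cells/well; 4 h culture; + compound; + HCVcc-Cre (~0.5 moi); 44 h; luciferase substrate, RT 15 min; read 15 sec.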
# Cycloheximide cs: counter-screen hit for Shiga toxin inhibitors, cycloheximide; AID 2314; max response, %; cell reporter, cycloheximide protein synthesis inhibition counterscreen; 300,000 tested, 12% active; in the data active = max response mostly above about 13%, no sharp cut-off; inactive = mostly below about 14%; also: read at 38.3 µM for the half of the compounds with a filed dose; 0% is about no effect
# Shiga inhibitor: Shiga toxin inhibition; 290,000 tested, 9.2% active; Vero cells, Shiga toxin protein synthesis inhibition reporter; AID 2315; inhibition, % at 38.7 µM; in the data active = inhibition mostly above about 28%, no sharp cut-off; inactive = mostly below about 43%; also: 0% is about no effect
# Starred values were filed as active, the others as inactive; u = inconclusive; x = no result shown; [ ] = another dose, or the depositor's remark. Unless noted, calls follow the shape of the dose curve; as a rule, active = well fitted inhibition curve with a large enough effect; inconclusive = small, poorly fitted or top-dose-only effect, or another doubt; inactive = no such curve, though single readings can be large or run the other way.
SMILES,HCMV inh,Pf growth 96h,Pf growth 48h,HCV inh,Cycloheximide cs,Shiga inhibitor
CCCC(c1nnnn1C1CCCCC1)N1C(=O)C(=O)c2ccccc21 (stereo not drawn),-17.3,x,x,x,x,x
CCSc1ncc(Cl)c(C(=O)Nc2ccccc2)n1,-18.7,8.28µM*,3.2%,-7.7%,4.6,-8.9
O=C(Nc1cccc(F)c1)c1cccnc1,-21.9,7.38µM*,-0.8%,-2.6%,-2.8,-8.1
CCOc1ccc(N2CC(C(=O)NCc3ccc(F)cc3)CC2=O)cc1 (stereo not drawn),7.7,32.7%,-5.3%,1.4%,1.4,20.0
CCC(C)(C)c1ccc(OCC(=O)Nc2ccncc2)cc1,4.7,u,-7.3%,15.5%,9.4,-1.7
O=C(Nc1nnc(C2CC2)s1)C1Cc2ccccc2CN1S(=O)(=O)c1ccccc1F (stereo not drawn),-6.3,u,u,u,41.3*,76.3
CCN1C(=O)/C(=C\N2CCCCCC2)SC1=S,30.5,11.7µM*,u,-26.2%,15.1*,23.0
CCOc1ccc(NC(=O)C2CCCN(c3c(CC)c(C)nc4ncnn34)C2)cc1 (stereo not drawn),30.7,92.5%,u,12.6µM*,8.9,29.0
CCOC(=O)N1CCN(Cc2nc3cc(NC(=O)c4ccccc4Cl)ccc3n2C(C)C)CC1,-90.0*,x,x,x,x,x
O=C(O)c1ccc(NS(=O)(=O)c2ccc3c(c2)C(=O)c2ccccc2C3=O)cc1,-32.9,u,u,10.5%,0.9,-7.5
COc1ccc(N2CCN(c3cc(C)c4ccc(O)cc4n3)CC2)cc1,4.7,125.9%,13.1µM*,2.7%,0.6,17.3
CC(=O)Cc1cc(O)c2ccccc2c1OC(=O)c1ccc(Br)cc1,-8.6,5.86µM*,2.94µM*,-16.0%,-0.3,15.7
COc1cc(O)c2c(=O)c3c(OC)c(O)ccc3oc2c1,27.0,60.2%,105.8%,-23.0%,37.0*,56.3*
O=C(Nc1ccc2c(c1)OCCO2)N1CCN(Cc2ccccc2)CC1,-5.8,376.2%,475.9%,-29.2%,38.2*,61.2*
CSc1cccc(NC(=O)c2ccco2)c1,-6.7,x,85.1%,-4.2%,30.5*,107.7*
O=C1NC(=S)N(C(=O)c2ccc(F)cc2)/C1=C/c1ccccc1,-18.2,0.0%,3.8%,-11.5%,14.4*,21.1
O=C(Nc1ccc2c(c1)OCO2)c1noc2c1CCCC2,33.3,48.3%,201.9%,-3.1%,33.5*,52.7*
Cc1ccc(C)c(NC(=S)N2CCC(NC(=O)c3ccco3)CC2)c1,-2.7,47.5%,0.7%,-1.5%,-4.9,7.8
CN(C)c1ccc(NC(N)=S)cc1,u,233.5%,16.4%,-3.9%,4.2,17.1
COc1ccc(C(CC(=O)N2CCOCC2)c2c(OC)cc(OC)c3ccc(=O)oc23)cc1 (stereo not drawn),10.8,u,u,3.1%,8.5,14.9
Cc1ccc(-c2c(C)sc(=NC(=O)c3ccco3)n2C)cc1,30.8,132.0%,60.0%,-21.0%,66.7*,97.0*
O=C1CC(=O)Nc2cc(S(=O)(=O)Nc3cccc(Br)c3)ccc2N1,-13.0,x,x,x,x,x
CC(=O)Nc1ccc2nc(NC(=O)CS(=O)(=O)c3ccccc3)sc2c1,-1.2,-4.6%,-1.5%,-1.4%,x,x
COC(=O)c1ccc(OCC(O)CN2C(=O)c3ccccc3S2(=O)=O)cc1 (stereo not drawn),-13.2,u,1.4%,5.01µM*,8.6,1.7
CCNC(=S)N/N=C(\C)c1ccc(N2CCOCC2)cc1,-16.0,-22.8%,3.2%,u,-1.1,12.4
SMILES,HCMV inh,Pf growth 96h,Pf growth 48h,HCV inh,Cycloheximide cs,Shiga inhibitor
O=C(Nc1ccc(C(=O)O)cc1)/C(=C\c1ccco1)NC(=O)c1ccccc1,7.9,9.28µM*,-7.7%,-0.3%,-1.4,28.1
COc1ccc(-c2c[n+]3c(n2-c2ccccc2)SCC3)cc1,-79.7*,u,u,u,0.6,-9.4
CCOc1cccc(/C=C2\NC(=S)N(c3ccccc3)C2=O)c1O,150.1,128.1%,115.5%,-24.8%,42.0*,55.3*
CC(=O)N1c2ccc(S(=O)(=O)NCC3CCC(C(=O)Nc4cccc(C)c4C)CC3)cc2CC1C (stereo not drawn),13.4,x,x,x,x,x
CCn1ccc(C(=O)N2CCOCC2)n1,-14.2,7.9%,-7.5%,14.4%,10.6,-13.0
Oc1c(C=Nc2ccccc2)sc2ccccc12,-14.9,38.4%,u,3.3%,-2.1,3.4
CN(Cc1ccccc1)CC(O)COc1ccc(CNCc2cccnc2)cc1 (stereo not drawn),-34.7,8.28µM*,9.28µM*,u,-0.5,-5.9
N#C/C(=C\N1CCOCC1)c1ccccc1,-2.4,x,34.0%,-6.5%,13.8,50.9
O=C(O)CCn1c(-c2ccccn2)nc2ccccc21,80.0,u,9.9%,7.2%,10.8*,39.5
C=CCn1c(O)c(/C=N/NC(=O)CCCC)c(=O)[nH]c1=S,-33.7,28.7%,20.2%,9.5%,-1.8,-5.1
CCOC(=O)c1ccc(NC(=O)c2ccccc2)cc1,-20.9,x,17.0%,u,48.7*,81.4*
O=C(CNC(=O)c1ccco1)N=Nc1c(O)n(CCc2ccccc2)c2ccccc12,-84.0*,6.0%,6.7%,u,-1.4,21.1
Cc1ccc(NC(=O)CSc2nnc(COc3ccccc3F)n2N)cc1S(=O)(=O)N1CCOCC1,-19.8,x,x,-9.7%,x,x
COc1ccc(CCn2c(=O)c3cccnc3n(Cc3cccc([N+](=O)[O-])c3)c2=O)cc1OC,-4.1,u,17.2%,2.6%,6.4,-6.9
COc1cccc(N2CCN(C(=O)CCS(=O)(=O)c3ccc4c(c3)CC(=O)N4C)CC2)c1,-6.7,x,x,x,x,x
CC(C)CCNC(=O)C(=O)Nc1cc2c3c(c1)CC(=O)N3CCC2,2.5,0.5%,-4.7%,-3.9%,5.8,-3.7
COc1cc(OC)cc(C(=O)N2CCCC(c3nc(-c4ccc(C)o4)no3)C2)c1 (stereo not drawn),-3.2,13.6%,-8.6%,u,1.4,-1.6
Cc1cc(C)c2nc(/N=C(\N)NC(=O)Nc3ccccc3)nc(C)c2c1,u,13.1µM*,1.85µM*,11.2µM*,6.4,-5.3
CCOc1ccc(NS(=O)(=O)c2ccc3[nH]cc(C(=O)NCC4CCCO4)c(=O)c3c2)cc1 (stereo not drawn),9.9,0.0294µM*,111.4%,11.8%,38.1,10.1
Cc1cc(=O)n2c3ccccc3n(CC(O)CN3CCN(CCO)CC3)c2c1C#N (stereo not drawn),-17.1,u,u,u,-1.2,-15.9
CCc1cccc(NS(=O)(=O)c2c(C)nc3scc(C)n3c2=O)c1,u,u,u,-13.4%,-7.5,-18.8
Clc1ccc(C2NCCc3sccc32)cc1 (stereo not drawn),u,24.1%,17.0%,-1.9%,-2.9,2.4
N#C/C(=C\c1cccs1)C(=O)Nc1ccccn1,-28.6,3.1%,18.2%,2.1%,36.1*,40.5
Cc1ccc(/C=C(\C#N)c2nc3ccccc3c(=O)[nH]2)cc1,-0.4,x,x,x,x,x
CCc1ccc(C(=O)c2cn(CC(=O)Nc3ccc4c(c3)OCCO4)c3ccc(CC)cc3c2=O)cc1,1.2,x,x,x,x,x
Cc1cc2nc(N)sc2cc1C,11.9,2.3%,150.7%,-15.2%,41.2*,49.4*
